Here are results for four compounds from PubChem BioAssay.

Results filed as inconclusive are left out. Active and inactive are the calls of the source. Unless noted, no rule for the calls is given here.

Assay [1] is described as follows: rapamycin-like changes in RPL19A-GFP expression – cell-based, S. cerevisiae, multiplex flow cytometry, primary screen (AID 1862; in the data active = percent of DMSO control GFP below about 86%;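 also: lower values mimic rapamycin by blocking the RPL19A rise seen in DMSO cells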). Particulars: S. cerevisiae RPL19A-GFP strain, flow cytometry fluorescence, 3 h; at 10 µM; stronger effect = lower value. In general terms: In flow cytometry, cells or beads pass a laser one at a time.
A short description of assay [2]: TOR pathway GLN3 branch reporter MEP2-GFP changes – S. cerevisiae, multiplex flow cytometry, primary screen (AID 1867;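 active = GFP response, as percent of the DMSO control, above the screen-wide mean plus 3 SD, about 139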;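 also: median GFP channel fluorescence of barcode-gated MEP2-GFP cells measured by flow cytometry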). Particulars: S. cerevisiae MEP2-GFP strain, 3 h, at 10 µM, stronger effect = higher value.
A short description of assay [3]: TOR pathway RTG branch CIT2 reporter changes – S. cerevisiae, GFP fusion, multiplex flow cytometry, primary screen (AID 1870;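 active = percent response above a set limit, the screen-wide mean plus 3 SD, cut at about 130% in these data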;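 also: barcoded CIT2-GFP strain pooled with four other GFP strains with rapamycin as positive control; median GFP fluorescence per well over plate mean of DMSO wells so 100% = DMSO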). Particulars: S. cerevisiae CIT2-GFP expression, 3 h, at 10 µM, stronger effect = higher value.
Assay [4] in a line: TOR pathway LAP4-GFP level changes – S. cerevisiae, multiplex flow cytometry, primary screen (AID 1873;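 active = GFP signal, as percent of the solvent control, above the screen mean plus 3 SD, about 149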). Particulars: S. cerevisiae LAP4-GFP expression, 3 h, at 10 µM, stronger effect = higher value.
Assay [5] is described as follows: yeast AGP1-GFP level changes, GLN3 branch – cell-based, multiplex flow cytometry, S. cerevisiae, primary screen (AID 1887;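 active = GFP signal above the screen-wide mean plus 3 SD, that is over about 124.5% of the solvent control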;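 also: AGP1-GFP fusion strain of S. cerevisiae within a five-strain barcoded multiplex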). Particulars: 3 h, at 10 µM, stronger effect = higher value.
Assay [6] is described as follows: reduced mouse 2C T cell binding to pMHC/ICAM-1 vesicles – MLPCN validation set, flow cytometry, LFA-1/ICAM-1 modulator project, pilot screen (AID 2523;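 active = response below a set limit, under 55% cells CD8-positive and vesicle-bound, and CD8 cells' 90th-percentile brightness under 279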;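 as to vesicle binding response: mean PE anti-B7-1 fluorescence of CD8+ cells relative to row control; 100% = QL9-loaded vesicles with DMSO vehicle in the same plate row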). Particulars: 2C mouse CD8+ T cells, at 7 µM, stronger effect = lower value; double positive events: measured here: CD8+/vesicle+ event percentage.
In assay [7] the target is Integrin beta-1 (Homo sapiens) + Integrin alpha-4 (Homo sapiens) (UniProt P13612+P05556). As to the kind of experiment: alpha4beta1 integrin LIBS antibody binding reduction – U937 cells, HUTS-21 mAb, flow cytometry, validation set, VLA-4 allosteric modulator project, pilot screen (AID 2674;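 active = inhibition above 50%, about 3 SD of the validation set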;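 also: antibody binding induced by the VLA-4 ligand LDV present at three times its Kd; 0% = LDV ligand with antibody and no compound and 100% = antibody without LDV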). Particulars: HUTS-21 LIBS mAb binding, at 6.7 µM, stronger effect = higher value.
The target in assay [8] is Beta-adrenergic receptor kinase 1 (Homo sapiens) (UniProt P25098). Put plainly: GRK2 binders displacing RNA aptamer, biochemical, validation, human GRK2, bead flow cytometry (AID 488806;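 active = aptamer binding inhibition above 30%, about 3 SD of noise from non-fluorescent compounds; inactive = inhibition at or below 30%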). Particulars: bead-bound GRK2, FAM-aptamer displacement, at 10 µM, stronger effect = higher value.
For assay [9], the target named is Beta-2 adrenergic receptor (Homo sapiens) (UniProt P07550). As to the kind of experiment: agonist-induced loss of surface beta2AR – cell-based, FAP fluorogen, flow cytometry, validation set, pilot screen (AID 504459;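 active = percent response above 42, roughly 3 SD of non-fluorescent test compounds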;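 also: agonist-driven loss of surface beta2AR via internalization measured by FAP dye flow cytometry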). Particulars: Am2.2-beta2AR cells, at 10 µM, stronger effect = higher value.
Assay [10] has as its target AP-2 complex subunit beta (Homo sapiens) (UniProt P63010). Put plainly: beta-arrestin/AP2 interaction blockers – biochemical, validation set, GST-AP2 beads, flow cytometry, pilot screen (AID 504541;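 active = inhibition above 54%, about 3 SD of non-fluorescent compounds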;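 also: AP2 carries R879A mutation and is captured from E. coli lysate; bead-bound FITC arrestin peptide fluorescence measuring arrestin peptide binding to AP2; 0% = DMSO wells and 100% = excess unlabeled arrestin peptide control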). Particulars: FITC arrestin peptide, at 10 µM, stronger effect = higher value.
Assay [11] in a line: cytosolic pH regulators acting via V-ATPase – S. cerevisiae, pHLuorin, HTS validation (AID 504600; in the data active = response above about 15%;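 also: plate controls were DMSO for no effect and reference compound for full effect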). Particulars: V-ATPase proton transport, at 10 µM, stronger effect = higher value.
Assay [12] deals with anti-desmoglein-3 scFv antibody binding to human DSG3. Put plainly: blockers of pathogenic pemphigus antibody–desmoglein-3 binding – biochemical, validation compound set, bead-based, flow cytometry, pilot screen (AID 588368;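 active = binding below the plate cutoff, the plate median minus 3 SD, with a reading above zero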;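 also: signal is the median channel fluorescence of bead-bound GFP antibody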). Particulars: Protein G beads, DSG3-Fc, scFv-GFP binding, at 10 µM, stronger effect = lower value.
Assay [13] deals with Botulinum neurotoxin type F light chain protease (Clostridium botulinum). Put plainly: Clostridium botulinum type F light chain protease inhibitors, microsphere substrate cleavage, validation (AID 588459). Particulars: multiplex microsphere protease substrate cleavage assay, flow cytometry; at 10 µM; stronger effect = higher value.
Assay [14] has as its target Botulinum neurotoxin type A (Clostridium botulinum) (UniProt P0DPI0). Put plainly: BoNT/A light chain protease inhibitors, biochemical, multiplex microsphere flow cytometry, validation set (AID 588460). Particulars: at 10 µM, stronger effect = higher value.
In assay [15] the target is Lethal factor (Bacillus anthracis) (UniProt P15917). Put plainly: Bacillus anthracis lethal factor inhibition, microsphere flow cytometry protease assay, validation at 10 µM (AID 588461). Particulars: multiplex microsphere protease cleavage assay, stronger effect = higher value.
Assay [16] in a line: Nile Red efflux blockade in pump-expressing yeast – validation compound set, multiplex, phenotypic, pilot screen (AID 588506;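 active = efflux inhibition above 0.42, the validation set average plus 4 SD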;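 also: Nile Red retained in cells so higher fluorescence means more efflux inhibition; 0 = negative control wells and 1 = enniatin B 25 µM full block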). Particulars: S. cerevisiae pump-expressing triplex, Nile Red efflux flow cytometry; at 10 µM; stronger effect = higher value.
For assay [17], the target named is ATP-binding cassette sub-family B member 6 (Homo sapiens) (UniProt Q9NP58). Put plainly: blockers of ABCB6-driven porphyrin uptake – K562-ABCB6 cells, flow cytometry, validation set, pilot screen (AID 588550;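 active = inhibition above the screen-wide mean plus 3 SD, about 51%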;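 also: 0% = DMSO wells and 100% = benzethonium chloride 70 µM positive control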). Particulars: K562-ABCB6 porphyrin accumulation, 1 h, at 10 µM, stronger effect = higher value.
Assay [18] is described as follows: AML differentiation inducers, ER-HoxA9 marrow cells – cell-based, GFP/MAC1 double positive, flow cytometry, validation set, primary screen (AID 588685;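 active = differentiation response of at least 50%, scaled between solvent and reference control, from cells with both markers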;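 also: compound exposure lasts four days before antibody staining and flow analysis; 0% = DMSO wells and 100% = 5 µM fulvestrant positive control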). Particulars: stronger effect = higher value.
The nature of assay [19]: calorie-restriction mimetic ROS inhibitors, yeast – validation compound set, pilot screen (AID 2706;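 active = superoxide response below 65% of plate, a cut near 3 SD across the whole screen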;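 also: yeast exposed to compound for one week at 30 degrees C before staining; 100% = mean of all compound wells on the same plate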). Particulars: S. cerevisiae aging, superoxide DHE fluorescence; at 10 µM; stronger effect = lower value.

AP-2 complex subunit beta (Homo sapiens), sequence (P63010 whole entry, looked up, one chain of several): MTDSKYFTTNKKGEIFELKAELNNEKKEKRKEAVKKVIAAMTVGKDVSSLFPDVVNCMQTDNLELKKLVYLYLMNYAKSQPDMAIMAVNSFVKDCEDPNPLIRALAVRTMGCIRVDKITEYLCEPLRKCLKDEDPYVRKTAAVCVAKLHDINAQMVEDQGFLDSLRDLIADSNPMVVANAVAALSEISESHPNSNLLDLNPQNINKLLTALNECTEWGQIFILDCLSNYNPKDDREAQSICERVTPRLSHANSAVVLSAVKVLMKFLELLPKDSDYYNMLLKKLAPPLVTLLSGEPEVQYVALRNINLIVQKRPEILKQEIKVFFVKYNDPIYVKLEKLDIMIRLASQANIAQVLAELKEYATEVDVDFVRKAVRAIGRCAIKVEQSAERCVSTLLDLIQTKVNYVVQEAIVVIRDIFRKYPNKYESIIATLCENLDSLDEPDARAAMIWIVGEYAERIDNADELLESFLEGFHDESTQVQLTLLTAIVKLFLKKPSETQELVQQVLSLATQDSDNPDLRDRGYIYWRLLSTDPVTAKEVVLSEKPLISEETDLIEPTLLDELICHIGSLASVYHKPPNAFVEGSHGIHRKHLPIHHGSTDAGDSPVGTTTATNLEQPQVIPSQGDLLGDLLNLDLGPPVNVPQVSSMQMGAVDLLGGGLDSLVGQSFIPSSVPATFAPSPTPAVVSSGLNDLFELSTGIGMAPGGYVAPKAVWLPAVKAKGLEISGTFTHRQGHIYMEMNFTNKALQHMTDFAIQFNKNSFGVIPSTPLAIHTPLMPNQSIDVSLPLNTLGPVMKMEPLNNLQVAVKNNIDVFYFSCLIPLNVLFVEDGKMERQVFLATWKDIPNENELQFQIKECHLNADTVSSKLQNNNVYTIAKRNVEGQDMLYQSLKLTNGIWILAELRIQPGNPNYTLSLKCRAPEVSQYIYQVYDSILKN
ATP-binding cassette sub-family B member 6 (Homo sapiens), sequence (Q9NP58 whole entry, looked up): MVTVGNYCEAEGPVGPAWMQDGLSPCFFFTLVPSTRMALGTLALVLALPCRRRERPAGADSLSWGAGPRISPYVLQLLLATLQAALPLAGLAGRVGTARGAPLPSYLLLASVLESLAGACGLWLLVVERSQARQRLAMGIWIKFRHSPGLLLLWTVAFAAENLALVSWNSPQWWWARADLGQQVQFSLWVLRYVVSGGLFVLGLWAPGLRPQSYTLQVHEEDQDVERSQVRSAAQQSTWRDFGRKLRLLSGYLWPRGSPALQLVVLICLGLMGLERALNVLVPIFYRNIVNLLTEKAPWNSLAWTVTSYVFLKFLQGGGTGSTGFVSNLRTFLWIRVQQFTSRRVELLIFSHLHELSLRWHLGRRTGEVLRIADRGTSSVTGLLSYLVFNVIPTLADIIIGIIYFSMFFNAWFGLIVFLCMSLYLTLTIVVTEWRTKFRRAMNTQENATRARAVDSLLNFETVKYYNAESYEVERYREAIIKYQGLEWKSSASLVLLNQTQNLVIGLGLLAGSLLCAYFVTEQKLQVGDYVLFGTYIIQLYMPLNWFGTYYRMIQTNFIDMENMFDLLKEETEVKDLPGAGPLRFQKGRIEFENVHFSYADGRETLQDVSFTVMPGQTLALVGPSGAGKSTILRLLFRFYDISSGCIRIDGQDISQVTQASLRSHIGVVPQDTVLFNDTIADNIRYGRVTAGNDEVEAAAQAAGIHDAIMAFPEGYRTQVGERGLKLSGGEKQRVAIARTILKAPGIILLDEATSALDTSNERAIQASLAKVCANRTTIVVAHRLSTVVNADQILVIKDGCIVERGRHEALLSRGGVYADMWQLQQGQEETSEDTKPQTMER
Botulinum neurotoxin type A (Clostridium botulinum), sequence (P0DPI0 whole entry, looked up): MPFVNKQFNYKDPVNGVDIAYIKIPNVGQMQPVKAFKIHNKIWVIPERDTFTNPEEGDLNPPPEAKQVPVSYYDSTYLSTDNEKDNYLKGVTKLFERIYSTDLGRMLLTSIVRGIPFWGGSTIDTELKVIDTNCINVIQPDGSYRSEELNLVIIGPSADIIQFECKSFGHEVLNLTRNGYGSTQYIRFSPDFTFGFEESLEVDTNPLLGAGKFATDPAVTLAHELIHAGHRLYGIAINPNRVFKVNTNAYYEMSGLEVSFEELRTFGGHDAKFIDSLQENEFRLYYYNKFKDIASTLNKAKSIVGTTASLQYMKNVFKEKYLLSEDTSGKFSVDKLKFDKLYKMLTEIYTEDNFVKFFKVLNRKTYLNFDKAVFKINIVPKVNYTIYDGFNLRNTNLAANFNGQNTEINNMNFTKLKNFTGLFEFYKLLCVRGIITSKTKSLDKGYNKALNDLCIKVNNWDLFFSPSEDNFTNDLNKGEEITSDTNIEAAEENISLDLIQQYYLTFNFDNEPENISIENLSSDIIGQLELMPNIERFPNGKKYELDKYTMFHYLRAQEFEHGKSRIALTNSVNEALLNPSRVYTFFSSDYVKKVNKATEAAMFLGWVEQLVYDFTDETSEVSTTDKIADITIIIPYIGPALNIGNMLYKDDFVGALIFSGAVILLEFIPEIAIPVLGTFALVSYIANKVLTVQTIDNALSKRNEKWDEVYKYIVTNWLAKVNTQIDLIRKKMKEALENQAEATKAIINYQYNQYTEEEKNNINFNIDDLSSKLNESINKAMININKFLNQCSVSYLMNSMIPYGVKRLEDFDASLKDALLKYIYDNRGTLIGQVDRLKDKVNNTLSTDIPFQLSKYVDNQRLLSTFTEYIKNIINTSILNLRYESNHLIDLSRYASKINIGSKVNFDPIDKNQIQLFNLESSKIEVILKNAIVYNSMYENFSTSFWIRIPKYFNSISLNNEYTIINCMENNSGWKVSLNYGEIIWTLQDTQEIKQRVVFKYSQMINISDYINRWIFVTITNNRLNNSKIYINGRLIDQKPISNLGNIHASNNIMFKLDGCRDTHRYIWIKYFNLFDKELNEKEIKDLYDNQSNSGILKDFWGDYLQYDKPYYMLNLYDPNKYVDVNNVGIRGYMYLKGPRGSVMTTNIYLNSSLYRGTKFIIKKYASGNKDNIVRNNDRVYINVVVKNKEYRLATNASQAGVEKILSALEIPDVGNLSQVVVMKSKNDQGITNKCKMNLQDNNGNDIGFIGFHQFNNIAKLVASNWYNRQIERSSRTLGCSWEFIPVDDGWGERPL
Lethal factor (Bacillus anthracis), sequence (P15917 whole entry, looked up): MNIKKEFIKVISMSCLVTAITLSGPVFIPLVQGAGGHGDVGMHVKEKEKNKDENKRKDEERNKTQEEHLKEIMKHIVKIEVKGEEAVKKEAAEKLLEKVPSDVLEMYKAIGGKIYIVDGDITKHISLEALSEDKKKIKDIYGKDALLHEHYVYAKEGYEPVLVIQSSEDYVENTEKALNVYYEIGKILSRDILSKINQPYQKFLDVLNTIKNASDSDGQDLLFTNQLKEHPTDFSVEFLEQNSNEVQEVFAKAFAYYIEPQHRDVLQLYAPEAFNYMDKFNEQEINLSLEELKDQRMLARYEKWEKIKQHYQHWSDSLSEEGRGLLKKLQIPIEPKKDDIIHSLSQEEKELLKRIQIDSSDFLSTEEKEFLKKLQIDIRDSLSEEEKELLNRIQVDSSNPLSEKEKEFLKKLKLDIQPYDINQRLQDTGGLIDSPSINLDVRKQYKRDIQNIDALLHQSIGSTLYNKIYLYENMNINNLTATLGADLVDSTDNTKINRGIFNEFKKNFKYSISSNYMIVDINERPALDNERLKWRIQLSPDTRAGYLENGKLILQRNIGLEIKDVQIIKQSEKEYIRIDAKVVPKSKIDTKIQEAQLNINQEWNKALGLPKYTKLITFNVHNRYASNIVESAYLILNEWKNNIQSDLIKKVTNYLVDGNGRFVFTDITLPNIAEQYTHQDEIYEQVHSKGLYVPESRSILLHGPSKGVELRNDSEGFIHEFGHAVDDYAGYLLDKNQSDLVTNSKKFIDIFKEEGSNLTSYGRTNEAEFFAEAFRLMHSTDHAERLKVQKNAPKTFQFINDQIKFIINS
Beta-adrenergic receptor kinase 1 (Homo sapiens), sequence (P25098 whole entry, looked up): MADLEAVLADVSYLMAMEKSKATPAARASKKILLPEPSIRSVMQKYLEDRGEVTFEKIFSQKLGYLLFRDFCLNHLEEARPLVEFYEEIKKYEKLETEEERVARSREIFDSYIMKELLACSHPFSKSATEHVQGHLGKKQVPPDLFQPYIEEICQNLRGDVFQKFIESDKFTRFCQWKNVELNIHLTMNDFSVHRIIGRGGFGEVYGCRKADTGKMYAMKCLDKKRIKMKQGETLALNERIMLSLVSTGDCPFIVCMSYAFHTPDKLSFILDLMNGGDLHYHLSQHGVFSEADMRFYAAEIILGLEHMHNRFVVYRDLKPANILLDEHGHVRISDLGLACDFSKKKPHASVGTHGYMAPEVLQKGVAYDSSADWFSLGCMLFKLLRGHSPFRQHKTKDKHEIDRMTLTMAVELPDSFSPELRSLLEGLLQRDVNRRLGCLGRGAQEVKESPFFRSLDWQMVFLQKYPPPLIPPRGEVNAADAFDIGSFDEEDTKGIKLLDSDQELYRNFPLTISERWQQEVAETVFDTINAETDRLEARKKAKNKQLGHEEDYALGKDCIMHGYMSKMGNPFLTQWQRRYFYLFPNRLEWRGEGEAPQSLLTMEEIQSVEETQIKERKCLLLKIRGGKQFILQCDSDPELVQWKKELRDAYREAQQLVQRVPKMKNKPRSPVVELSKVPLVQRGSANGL
Beta-2 adrenergic receptor (Homo sapiens), sequence (P07550 whole entry, looked up): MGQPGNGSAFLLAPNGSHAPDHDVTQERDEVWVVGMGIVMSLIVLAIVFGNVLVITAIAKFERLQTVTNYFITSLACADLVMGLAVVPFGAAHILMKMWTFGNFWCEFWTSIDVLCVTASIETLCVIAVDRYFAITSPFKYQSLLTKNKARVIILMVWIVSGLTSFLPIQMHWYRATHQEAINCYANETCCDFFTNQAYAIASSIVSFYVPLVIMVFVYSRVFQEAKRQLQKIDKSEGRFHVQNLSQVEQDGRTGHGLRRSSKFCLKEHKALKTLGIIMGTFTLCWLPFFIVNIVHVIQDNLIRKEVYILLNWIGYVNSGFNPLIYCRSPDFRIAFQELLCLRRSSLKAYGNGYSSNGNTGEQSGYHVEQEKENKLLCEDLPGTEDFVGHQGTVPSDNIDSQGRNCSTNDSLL

With `CN1C(=O)CN=C(c2ccc(Cl)cc2)c2cc(Cl)ccc21`, the percent of DMSO control GFP in assay [1] is 99% (inactive). In addition, the results for the GFP response vs DMSO in assay [2] and in assay [4] were 100% (inactive) and 103% (inactive), respectively. The percent response of DMSO control in assay [3] was 95.4% (inactive). The GFP response, % of DMSO in assay [5] is 92.2% (inactive). The compound also registered a double positive events in [6] of 62.8%. In addition, the vesicle binding response in assay [6] is 174% (inactive). For the same compound, the inhibition in assay [7] was 9.92% (inactive); in [10], -0.45% (inactive); in assay [13], 3.6% (inactive); in assay [14], 0.8% (inactive); in [15], -3.5% (inactive); in assay [17], 7% (inactive). In assay [8], the aptamer binding inhibition is -1% (inactive). Besides, the response in assay [9] was -17.9% (inactive); in assay [11], 4.65% (inactive). Further, the binding (% of control) in assay [12] is 96.8% (inactive). Besides, in [16], the efflux inhibition (fraction of control) was 0.27 (inactive). The differentiation response in assay [18] is 1.22% (inactive).

Consider `NCC1(c2ccc3c(c2)OCCO3)CCCC1`, for which the percent of DMSO control GFP in assay [1] was 98.3% (inactive). For the same compound, the GFP response vs DMSO is 101% (inactive) in [2] and 89.3% (inactive) in [4]. Also, the percent response of DMSO control in [3] was 97.9% (inactive). In addition, in assay [5], the GFP response, % of DMSO was 91.3% (inactive). For the same compound, in assay [6], the double positive events is 60.7%. Moreover, the vesicle binding response in assay [6] was 107% (inactive). Besides, the inhibition in assay [7] is -51.5% (inactive); in assay [10], 6.32% (inactive); in [13], 0.5% (inactive); in assay [14], -0.6% (inactive); in assay [15], 0.5% (inactive); in assay [17], 6% (inactive). The superoxide response (% of plate) in assay [19] is 101% (inactive). In addition, the aptamer binding inhibition in assay [8] is 1% (inactive). In assay [11], the response was -0.06% (inactive). Moreover, in assay [12], the binding (% of control) is 98.8% (inactive). In assay [16], the efflux inhibition (fraction of control) is 0.06 (inactive). Moreover, in assay [18], the differentiation response is 1.41% (inactive).

As for `[N-]=[N+]=NC1C[C@H](n2ccc(=O)[nH]c2=O)O[C@@H]1CO` (stereo partly drawn), the percent of DMSO control GFP in [1] is 101% (inactive). Further, the GFP response vs DMSO in [2] was 99.9% (inactive); in assay [4], 101% (inactive). In addition, the percent response of DMSO control in [3] was 106% (inactive). For the same compound, the GFP response, % of DMSO in assay [5] was 104% (inactive). In assay [6], this compound yielded a double positive events of 56.5%. In addition, the vesicle binding response in assay [6] was 185% (inactive). Further, the inhibition was 9.09% (inactive) in [7]; 42% (inactive) in assay [10]; 0.8% (inactive) in assay [13]; -1.5% (inactive) in assay [14]; -5.9% (inactive) in [15]; 6% (inactive) in assay [17]. The superoxide response (% of plate) in assay [19] was 97.1% (inactive). Moreover, the aptamer binding inhibition in assay [8] is -2% (inactive). Also, the response in assay [11] was -3.04% (inactive). In assay [12], the binding (% of control) is 97.7% (inactive). The efflux inhibition (fraction of control) in assay [16] is 0.03 (inactive). The differentiation response in assay [18] is -21.2% (inactive).

As to `S=C1NCCN1`, the percent of DMSO control GFP in assay [1] is 99.1% (inactive). The GFP response vs DMSO in [2] is 109% (inactive); in [4], 102% (inactive). Further, in assay [3], the percent response of DMSO control is 97.9% (inactive). In assay [5], the GFP response, % of DMSO is 99.6% (inactive). Moreover, in [6], the double positive events is 65.7%. The vesicle binding response in assay [6] was 186% (inactive). The inhibition is 6.29% (inactive) in assay [7], 24.8% (inactive) in [10] and 14% (inactive) in assay [17]. In addition, the superoxide response (% of plate) in assay [19] is 98.2% (inactive). Besides, the aptamer binding inhibition in assay [8] is 3% (inactive). In [11], the response is -0.28% (inactive). Moreover, the binding (% of control) in [12] was 98% (inactive). Moreover, the efflux inhibition (fraction of control) in assay [16] is 0.63 (active). In addition, the differentiation response in assay [18] was -0.2% (inactive).

As usually defined, the inhibition is the change of the read-out against control, counted positive when it falls.
